# Assay results reported in the supplement of paper PMC12669032.
# Unmarked numbers belong to inactive results.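 Rule for the calls: active = AUC reduced over 20% with Padj below 0.05 in at least 2 of 3 replicates; inactive = otherwise.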
# Key:
# Assay in all cases: growth AUC relative to DMSO control (median of replicates) (fraction); higher = more growth (less inhibition), active = hit call of the paper
# Settings in all cases: 20 µM; 24 h
# Akkermansia muciniphila = test system: Akkermansia muciniphila
# In short: (§1)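 Gut bacterial monocultures were grown anaerobically at 37 °C in mGAM, starting at OD600 0.05, with 20 µM compound (1% DMSO) in round-bottom 96-well plates under pierced gas-permeable seals. OD600 was read hourly for 24 h. Area under the growth curve (minimum OD set to 0) was normalised to the plate median of DMSO controls, or to row and column medians on the industrial chemical plate. The value is the median of three biological replicates grown on separate days.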
# Bacteroides caccae = test system: Bacteroides caccae
# In short: as §1
# Bacteroides clarus = test system: Bacteroides clarus
# In short: as §1
# Bacteroides dorei = test system: Bacteroides dorei
# In short: as §1
# Bacteroides stercoris = test system: Bacteroides stercoris
# In short: as §1
# [1] = test system: Bacteroides thetaiotaomicron
# In short: as §1
# Bacteroides uniformis = test system: Bacteroides uniformis
# In short: as §1
# [2] = test system: Bifidobacterium longum subsp. longum
# In short: as §1
# Clostridium difficile = test system: Clostridium difficile
# In short: as §1
# Collinsella aerofaciens = test system: Collinsella aerofaciens
# In short: as §1
# Coprococcus comes = test system: Coprococcus comes
# In short: as §1
# Escherichia coli ED1a = test system: Escherichia coli ED1a
# In short: as §1
# Escherichia coli IAI1 = test system: Escherichia coli IAI1
# In short: as §1
# Eubacterium rectale = test system: Eubacterium rectale
# In short: as §1
# [3] = test system: Fusobacterium nucleatum subsp. animalis
# In short: as §1
# Lactobacillus gasseri = test system: Lactobacillus gasseri
# In short: as §1
# Lactobacillus paracasei = test system: Lactobacillus paracasei
# In short: as §1
# Odoribacter splanchnicus = test system: Odoribacter splanchnicus
# In short: as §1
# [4] = test system: Parabacteroides distasonis
# In short: as §1
# Parabacteroides merdae = test system: Parabacteroides merdae
# In short: as §1
SMILES,growth AUC (Akkermansia muciniphila),growth AUC (Bacteroides caccae),growth AUC (Bacteroides clarus),growth AUC (Bacteroides dorei),growth AUC (Bacteroides stercoris),growth AUC [1],growth AUC (Bacteroides uniformis),growth AUC [2],growth AUC (Clostridium difficile),growth AUC (Collinsella aerofaciens),growth AUC (Coprococcus comes),growth AUC (Escherichia coli ED1a),growth AUC (Escherichia coli IAI1),growth AUC (Eubacterium rectale),growth AUC [3],growth AUC (Lactobacillus gasseri),growth AUC (Lactobacillus paracasei),growth AUC (Odoribacter splanchnicus),growth AUC [4],growth AUC (Parabacteroides merdae)
CC1(C)C(/C=C(\Cl)C(F)(F)F)C1C(=O)OC(C#N)c1cccc(Oc2ccccc2)c1 (stereo not given),0.989,0.951,1.02,1.01,1.19,0.995,0.993,1.12,1.04,0.969,1.01,1.05,1.02,1.03,1.12,0.895,1.08,0.878,1.03,1.03
CCCCN(CC)C(=O)SCCC,0.957,1.01,1.01,0.972,1.11,0.979,0.976,0.983,1.03,0.982,1.03,1.01,1.01,0.982,1.07,0.972,1.02,0.981,1.01,1.02
COP(=O)(OC)Oc1ccc(S(C)=O)c(C)c1 (stereo not given),0.935,0.986,0.95,1,1.02,0.972,0.994,1,1.01,0.996,1.01,0.962,0.987,0.797,0.911,1.13,0.975,1.02,1.01,0.978
CCNc1nc(Cl)nc(NC(C)C)n1,1.05,0.956,1.01,0.945,0.964,1.01,1.01,1.02,0.944,1.04,1.01,1.02,0.992,1.06,1.03,0.976,1.08,1.07,1.05,0.999
O=C1C=C(N(Cc2ccc(Cl)nc2)CC(F)F)CO1,0.98,0.991,0.991,0.977,1.25,1.01,0.997,1.01,0.978,0.994,1.02,0.971,0.994,0.959,1.05,1,0.869,1.01,0.999,1.01
COC(=O)c1ccccc1CS(=O)(=O)NC(=O)Nc1nc(OC)cc(OC)n1,0.94,1.02,0.972,0.985,0.969,1.02,1.01,1.05,1.02,0.956,1.02,0.974,0.978,0.998,0.999,0.996,1,1.02,0.998,1
COC(=O)C(C)Oc1ccc(Oc2ccc(Cl)cc2Cl)cc1 (stereo not given),0.924,0.963,0.951,1.04,0.795,0.986,0.963,0.919,1.01,0.958,0.97,0.99,0.993,1.12,0.953,1.06,0.999,1,0.973,0.96
Oc1ccc(Cl)cc1Cl,1.15,0.802,0.979,0.893,0.938,0.936,0.913,1.05,0.946,0.909,1.01,0.974,0.979,1.13,0.93,0.769,1.01,0.969,0.967,0.853
CNC(=O)ON=C(C)C(C)SC (stereo not given),1.1,0.726 (active),1.03,0.983,1.3,0.916,0.838,1.03,0.927,0.979,0.972,1.03,1.02,1.12,1.07,0.89,0.803,0.91,0.943,0.915
O=C1CCc2cccc3c2N1CC3,1.04,0.874,0.964,0.974,1.14,0.883,0.98,1.03,1.03,0.954,1.03,1,0.966,1.06,1.08,0.889,0.983,1.04,1.03,0.971
O=CNC(N1CCN(C(NC=O)C(Cl)(Cl)Cl)CC1)C(Cl)(Cl)Cl (stereo not given),1.13,0.947,0.923,0.849,0.879,0.919,0.985,1.08,0.957,0.938,0.946,0.975,0.935,0.881,0.658 (active),0.873,1.06,1.01,0.914,0.948
CCCCOC(=O)N(C)SN(C)C(=O)Oc1cccc2c1OC(C)(C)C2,1.03,1.02,0.969,1.01,1.08,1.04,1,1.11,0.992,1.01,1,1.07,1.01,1.2,0.942,0.966,1.05,1.03,1.03,1.01
CON(C)C(=O)Nc1ccc(Br)cc1,0.941,1.01,0.988,0.992,1.16,1.02,0.993,1.18,0.952,1.1,1.05,1.02,1,1.02,1.07,1.15,1.02,1.01,0.983,1.01
COc1cc(OC)nc(Oc2cccc(Oc3nc(OC)cc(OC)n3)c2C(=O)[O-])n1.[Na+],0.934,0.973,0.963,1.02,0.99,1.01,1,0.965,1.06,1.02,0.98,0.989,0.979,1.01,1.04,0.958,0.982,1.01,0.994,1.01
CON(C)C(=O)Nc1ccc(Br)c(Cl)c1,0.863,1.04,0.978,1.08,0.958,0.998,0.944,0.946,0.996,1,1.03,0.958,1.04,0.867,0.886,1.13,0.989,0.998,1.01,0.967
COP(N)(=S)Oc1ccccc1C(=O)OC(C)C (stereo not given),1.19,1.02,0.981,0.893,0.979,0.998,0.999,1.03,0.993,0.993,1.03,0.969,0.982,1.04,0.97,0.906,0.944,0.898,0.877,0.986
C#CCN1C(=O)COc2cc(F)c(N3C(=O)C4=C(CCCC4)C3=O)cc21,1.23,1.01,0.994,0.931,1,1,0.959,1.02,0.929,0.944,1.01,0.98,0.984,1.09,0.944,0.883,0.934,0.948,0.855,0.958
